GLP1R cytotox: cytotoxicity counter-screen for GLP-1 receptor inverse agonists; Potency, µM (titrated, usually from 38.3 µM), for inactives: at the highest dose activity change, negative = inhibition, most hits filed as inhibitors; AID 624418; HEK293 cAMP-luciferase reporter cells, luminescence, 24 h; hit rate 0.13% among 410,000;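 further: loss of luciferase light is scored as toxicity; potency means the concentration at half of the fitted maximal effect; on the % scale 0 is the no-effect control and ±100 the full control effect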
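Quantitative HTS format, 1536 wells, 200 cells/uL seeded. Compounds: 23 nL, 24 h, 37 °C. Detection: luciferase reagent, luminescence at 12 min RT; decreased signal taken as cytotoxic.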
rTrxR1 inhibitor: rat TrxR1 inhibition; O89049; recombinant rTrxR1, NADPH fluorescence consumption, selenite substrate; Potency, µM (titrated, usually from 114 µM), inactives show at the top dose activity change, negative = inhibition, usual class: inhibitors; hit rate 1% among 390,000; AID 588453; further: potency means the concentration at half of the fitted maximal effect; on the % scale 0 is the no-effect control and ±100 the full control effect; nearly all actives have a fitted effect of over 65% in size
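Rat TrxR1 (90 nM in the dispensed reagent) was pre-reduced with 400 uM NADPH for 5 min at room temperature, then incubated with compound for 15 min. After 400 uM selenite was added, NADPH fluorescence (Ex 340/Em 450 nm) was followed for 8 min.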
GLP1R ag: GLP-1 receptor (human) agonism; P43220; HEK293 GLP-1R CRE-luciferase, luminescence, 4-6 h; cells express a hypersensitive GLP-1R form; Potency, µM (top dose mostly 45.6 µM), for the others: at the top dose activation, most hits filed as activators; hit rate 0.007% among 380,000; AID 624172; further: potency means the concentration at half of the fitted maximal effect; % of control where 0% means no effect
Target sequence (P43220 whole entry, looked up): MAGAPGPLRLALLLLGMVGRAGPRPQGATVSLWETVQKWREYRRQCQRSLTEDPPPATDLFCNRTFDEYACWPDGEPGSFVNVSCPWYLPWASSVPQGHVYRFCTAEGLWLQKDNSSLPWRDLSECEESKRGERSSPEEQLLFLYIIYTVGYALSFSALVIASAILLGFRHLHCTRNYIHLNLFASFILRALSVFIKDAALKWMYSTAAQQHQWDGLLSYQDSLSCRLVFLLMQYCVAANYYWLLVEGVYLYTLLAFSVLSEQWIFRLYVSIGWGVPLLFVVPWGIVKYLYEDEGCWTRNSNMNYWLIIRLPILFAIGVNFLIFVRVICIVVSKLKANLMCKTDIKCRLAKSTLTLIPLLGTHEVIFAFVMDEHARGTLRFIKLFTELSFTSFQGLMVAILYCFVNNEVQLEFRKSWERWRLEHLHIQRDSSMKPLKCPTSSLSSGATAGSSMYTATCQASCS
mIDH1 inhibitor: human IDH1 R132H inhibition. Potency, µM (titrated, usually from 76.6 µM), inactives show top-dose activity change, negative = inhibition, actives largely listed as inhibitors. IDH1-R132H enzyme, NADPH consumption, diaphorase/resazurin fluorescence. hit rate 0.093% among 390,000; further: potency means the concentration at half of the fitted maximal effect; on the % scale 0 is the no-effect control and ±100 the full control effect; nearly all actives have a fitted effect of over 65% in size
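IDH1-R132H (0.5 ug/mL) preincubated 30 min with compound, then NADPH (0.016 mM) and alpha-KG (2 mM) added; 80 min at RT, pH 7.5. Remaining NADPH coupled via diaphorase/resazurin to fluorescence (540/590 nm); concentration-response curves normalized to no-enzyme control.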
TrxR1 substrate: substrates of rat thioredoxin reductase 1; hit rate 0.01% among 390,000; Potency, µM (doses to about 114 µM), for inactives: top-dose activity change, negative = substrate turnover; O89049; AID 588456; purified TrxR1 substrate turnover, NADPH consumption readout; further: potency means the concentration at half of the fitted maximal effect; on the % scale 0 is the no-effect control and ±100 the full control effect; nearly all actives have a fitted effect of over 50% in size
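Rat TrxR1, dispensed at 90 nM, was prereduced with 400 uM NADPH (final) for 5 min at ~22 deg C, then incubated with compound 15 min before 400 uM selenite. A first-read NADPH fluorescence drop versus no-compound background flagged substrates.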
GLP-1R inv ag: acts as inverse agonist at human GLP-1 receptor. HEK293 GLP-1R CRE-luciferase, luminescence, 24 h; GLP-1R form is constitutively active. Potency, µM (titrated, usually from 38.3 µM), inactives show top-dose activity change, negative = inhibition, hits mostly inhibitors. hit rate 1.6% among 410,000. AID 624417; further: potency means the concentration at half of the fitted maximal effect; on the % scale 0 is the no-effect control and ±100 the full control effect; nearly all actives have a fitted effect of over 55% in size
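GLP-1R inverse agonism mode: basal reporter luminescence in engineered HEK293 cells measured after one day of compound exposure at 37 deg C, with a 12 min room-temperature detection step.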
Resorufin autofl: counter-screen for mutant IDH1 inhibitors: fluorescence interference; AID 623980; inhibition of signal, % at 51.2 µM; shares compounds with mIDH1 inhibitor; 750 tested, under 10 active; Resorufin detection reagent fluorescence interference, cell-free;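 further: 0% = wells with normal resorufin and full inhibition = wells lacking resorufin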
WT IDH1 inh: wild-type IDH1 (human) inhibition counterscreen; shares compounds with mIDH1 inhibitor; WT IDH1 enzyme, NADPH diaphorase/resazurin fluorescence; Potency, µM (top dose mostly 115 µM), for inactives: at the top dose activity change, negative = inhibition, most hits filed as inhibitors; hit rate 9% among 750; AID 623995;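 further: potency means the concentration at half of the fitted maximal effect; 0% = full WT IDH1 enzyme control and full inhibition = no enzyme wells; nearly all actives have a fitted effect of over 55% in size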
IDH1 R132H conf: inhibits human mutant IDH1 enzyme in cherrypick confirmation; IDH1 R132H enzyme, NADPH diaphorase/resazurin fluorescence; hit rate 83% among 750; shares compounds with mIDH1 inhibitor; Potency, µM (top dose mostly 76.6 µM), for the others: at the highest dose activity change, negative = inhibition, most hits filed as inhibitors; further: potency means the concentration at half of the fitted maximal effect; nearly all actives have a fitted effect of over 50% in size
The depositor's hits bear a star; ? = inconclusive; nt = no result given; [ ] = dose if it differs, or a comment. This is a sample that favours compounds with a hit; in the whole collection about 2.7% have one here. The call rests on the fitted dose curve; in most records, active means well fitted curve in the direction sought with a large enough effect; inconclusive means small, poorly fitted or top-dose-only effect, or another doubt; inactive means no such curve, though single readings can be large; an effect the other way counts as inactive or inconclusive.

SMILES | GLP1R cytotox | rTrxR1 inhibitor | GLP1R ag | mIDH1 inhibitor | TrxR1 substrate | GLP-1R inv ag | Resorufin autofl | WT IDH1 inh | IDH1 R132H conf
CCOC(=O)c1ccc(N2C(=O)c3n[nH]c(C)c3C2c2cccc(Br)c2)cc1 (stereo unspecified) | ? | 28% | nt | ? | -3% | ? | -7 | -1% | 25µM*
Cc1ccccc1N(C(=O)c1snc(C(N)=O)c1N)C(C(=O)NC1CCCC1)c1ccco1 (stereo unspecified) | 2% | -5% | 13% | ? | 51% | ? | 2 | 13% | 40µM*
CSc1nc(N)c2ncn([C@@H]3O[C@H](COP(=O)(O)OP(=O)(O)O)[C@H](O)[C@H]3O)c2n1 | nt | 7% | nt | nt | nt | nt | nt | nt | nt
Cc1cccc(N2CCN(S(=O)(=O)c3ccc4c(c3)C(C(C)C)C(=O)N4)CC2)c1C (stereo unspecified) | -6% | 28% | 3% | 40µM* | -4% | ? | 3 | 6% | 22µM*
Cc1ccc(-n2c(=S)sc3c(=O)n(-c4ccc(F)cc4)c(SCC(=O)O)nc32)cc1C | -3% | -1% | 0% | ? | -11%[57.1 µM] | -26% | -22 | 0% | 13µM*
COc1cccc(N(C(=O)c2csnn2)C(C(=O)NC2CCCC2)c2ccccc2)c1 (stereo unspecified) | 10% | 13%[57.1 µM] | 4% | ? | 5%[57.1 µM] | 2% | 4 | -4% | 40µM*
COc1ccc(C2Nc3ccc(NC(=O)CO)cc3C(=O)N2Cc2cccc(Cl)c2)cc1COc1ccc(NC(C)=O)cc1 (stereo unspecified) | nt | -2% | nt | nt | 12% | nt | nt | nt | nt
O=C(NC1CCCC1)C(c1ccccc1)N(C(=O)c1csnn1)c1ccccc1F (stereo unspecified) | 4% | -18% | 12% | ? | -13% | -9% | -7 | -2% | 25µM*
C/C(CC(=O)Nc1cc(Cl)ccc1Cl)=N\NC(N)=S | -27% | -22%[57.1 µM] | 2% | 14% | -1%[57.1 µM] | ? | nt | nt | nt
CC(C)c1ccccc1-n1c(SCc2cc(=O)oc3ccc4ccccc4c23)nnc1-c1cccnc1 | -6% | 15% | 2% | ? | 50% | ? | 7 | -24% | 11µM*
Cc1cc(-n2c(SCC(=O)NCc3ccccc3)nc3ccsc3c2=O)ccc1Cl | -17% | 6%[57.1 µM] | nt | 2% | -1%[57.1 µM] | ? | nt | nt | nt
Cc1cc(Cl)nc2nc(Cl)ccc12 | nt | -7%[0.0914 µM] | nt | nt | -3% | nt | nt | nt | nt
Cc1cccc(OCCn2c(CCNC(=O)C3CCCCC3)nc3ccccc32)c1 | nt | -8% | nt | nt | 12%[0.0914 µM] | nt | nt | nt | nt
COc1ccc(C)cc1S(=O)(=O)NCC(c1cccs1)S(=O)(=O)c1ccc(C)cc1 (stereo unspecified) | 0% | 10%[57.1 µM] | nt | -8% | -2%[57.1 µM] | ? | nt | nt | nt
Nc1ccc(C(=O)N/N=C\c2ccc(OC(=O)c3ccccc3Cl)cc2)cc1 | 1% | 23% | 5% | 1% | -2% | 5% | nt | nt | nt
CCn1cc(C(=O)NCC(=O)OC)c2cc(OC)c(OC)cc2c1=O | 0% | -2%[57.1 µM] | -7% | -5% | -2%[57.1 µM] | 18% | nt | nt | nt
OCC1(Cc2ccc(Cl)cc2)CCN(CCCc2ccccc2)CC1 | ? | 1%[57.1 µM] | 2% | -4% | -5%[57.1 µM] | ? | nt | nt | nt
Cc1ccc(N2C(=O)N(CC(=O)Nc3ccc(C)cc3Cl)C(=O)C2C)cc1 (stereo unspecified) | -13% | -7% | -5% | 2% | -3% | ? | nt | nt | nt
Cc1noc(C)c1S(=O)(=O)N1CCCC(C(=O)N2CCC(C)CC2)C1 (stereo unspecified) | -12% | 13% | 8% | 8% | 4% | 8% | nt | nt | nt
CCc1ccc(NC(=O)c2ccc(CN3C(=O)C(C)=C(c4ccc(C)cc4)S3(=O)=O)cc2)cc1 | 22% | 26%[57.1 µM] | nt | -7% | 2%[57.1 µM] | -14% | nt | nt | nt
Cc1cc(N(CCO)CCO)ccc1C(c1ccc(N(CCO)CCO)cc1C)c1ccccc1Cl | ? | -15% | -9% | 26µM* | -12% | 0% | 7 | ? | 7.1µM*
CC(C)(C)c1ccc(C(=O)NNc2ncnc3c2cnn3-c2ccc(Cl)cc2)cc1 | -6% | 6%[57.1 µM] | nt | 9% | -6%[57.1 µM] | -17% | nt | nt | nt
Cc1cccc(N(C(=O)CCC(=O)Nc2cc(C)on2)C(C(=O)NC2CCCC2)c2cccnc2)c1 (stereo unspecified) | 0% | 29%[57.1 µM] | 7% | -26% | -12%[57.1 µM] | 11% | nt | nt | nt
CCN1c2ccccc2-c2nc(SCC(=O)Nc3c(C)cc(C)cc3C)ncc2S1(=O)=O | -5% | 28%[57.1 µM] | nt | -4% | 12%[57.1 µM] | -19% | nt | nt | nt
O=S1(=O)Nc2c(ccc3cccnc23)-c2ccccc21 | 6% | 10% | 10% | 11% | -2% | ? | nt | nt | nt
SMILES | GLP1R cytotox | rTrxR1 inhibitor | GLP1R ag | mIDH1 inhibitor | TrxR1 substrate | GLP-1R inv ag | Resorufin autofl | WT IDH1 inh | IDH1 R132H conf
CCCn1cc(S(=O)(=O)c2cc(C)ccc2C)c(=O)c2cc(F)c(N3CCCCCC3)cc21 | -1% | 11% | nt | ? | 5% | -3% | -5 | -9% | 16µM*
COc1c(CC=C(C)C)cc(C2CC(=O)c3c(O)cc(O)cc3O2)cc1CC=C(C)C (stereo unspecified) | ? | ? | 3% | 35µM* | 26% | ? | -1 | 40µM* | 25µM*
CCc1ccc(Sc2cc(C(=O)O)c3ccccc3n2)cc1 | 4% | 14%[57.1 µM] | nt | 2% | 3%[57.1 µM] | -9% | nt | nt | nt
CCOC(=O)c1nnn(-c2ccc([N+](=O)[O-])cc2[N+](=O)[O-])c1C | 18% | 23% | 1% | 1% | -1% | -22% | nt | nt | nt
O=S(=O)(c1ccc2ccccc2c1)N1CCN(c2nc(-c3ccccc3)nc3ccccc23)CC1 | nt | 8% | nt | nt | 1% | nt | nt | nt | nt
O=C(NC1CCCCC1)C(c1ccc(Cl)cc1)N(C(=O)c1cnccn1)c1ccc2c(c1)OCO2 (stereo unspecified) | -8% | 17% | 0% | ? | 6% | -8% | -7 | -11% | ?
OCCn1c(-c2ccc(F)cc2)csc1=Nc1ccccc1 | -6% | 0% | 2% | 8% | -5% | ? | nt | nt | nt
